This note sets out measurements from PubChem BioAssay.

Structures are written as SMILES. Where “and” joins values, the source holds several entries; their conditions need not be identical. Equal entries are not always repeated. Calls of active or inactive are those of the source. How the calls were made is not given here.

A short description of this assay: modulators of glucocorticoid suppression of NF-kB, cell-based, luciferase, IL-1B stimulus, dexamethasone (AID 624486).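 On percent of negative control (+Dex): 100% = mean signal of vehicle control wells on the plate.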 As to conditions: NF-kB luciferase reporter, IL-1B + dexamethasone, luminescence; percent of negative control (+Dex): actives lie on both sides, concentration not given here; z-score: measured here: IL-1B alone, no Dex.
Take `COc1cc2ncn(-c3cc(O[C@H](C)c4ccccc4Cl)c(C(N)=O)s3)c2cc1OC`: the percent of negative control (+Dex) was 53.5% (inactive) and the z-score is -3.26.
Taken in the same sequence, the figures for `Clc1ccc(CNc2nccc(-c3cnn4ncccc34)n2)cc1` were 26.5% (active) and -7.22.
On to `CN1C(=O)C(c2c[nH]c3ccccc23)=C(c2c[nH]c3ccccc23)C1=O`, for which the z-score is -0.615 and the percent of negative control (+Dex) is 96.5% (inactive).
For the molecule `CCc1cccc(NC(=O)Nc2ccc(Oc3ccc4nc(NC(=O)OC)[nH]c4c3)cc2)c1`, the percent of negative control (+Dex) was 106% (inactive) and the z-score is 0.55.
Taken in the same sequence, the figures for `O=C1NC(=O)C(c2c[nH]c3ccccc23)=C1c1c[nH]c2ccccc12` were 98% (inactive) and -0.485.
Turning to `COc1cc2ncn(-c3cc(OCc4ccccc4S(C)(=O)=O)c(C#N)s3)c2cc1OC`, the z-score is -0.135 and the percent of negative control (+Dex) is 72.5% (inactive).
Regarding `Cn1cc(/C=C2\C(=O)Nc3cccnc32)c2ccccc21`, the z-score came to 0.27 and the percent of negative control (+Dex) is 92.5% (inactive).
As for `COc1cc(N2CCN(C(C)C)CC2)ccc1Nc1nc(Nc2ccc(F)cc2C(N)=O)c2cc[nH]c2n1`, the percent of negative control (+Dex) is 70% (inactive) and the z-score is -2.39.
For the molecule `NC(=O)c1ccc2c(-c3ccnc(NCCCO)n3)c(-c3ccc(F)cc3)nn2c1`, the percent of negative control (+Dex) is 106% (inactive) and the z-score was 0.705.
As for `Fc1ccc(-c2ncn(C3CCNCC3)c2-c2ccnc(Oc3ccc4c(c3)OCO4)n2)cc1`, the z-score worked out at 0.635 and the percent of negative control (+Dex) was 107% (inactive).
Regarding `Fc1cccc(COc2ccc(Nc3ncnc4sc(-c5ccco5)cc34)cc2Cl)c1`, the z-score was -0.11 and the percent of negative control (+Dex) was 89% (inactive).
Take `Cc1ccc(O)cc1Nc1ccnc2cc(-c3ccccn3)ccc12`: the z-score is -0.24 and the percent of negative control (+Dex) was 89.5% (inactive).
Consider `COc1ccc(-c2coc3ncnc(N)c23)cc1`, for which the percent of negative control (+Dex) is 84% (inactive) and the z-score was -0.765.
As for `Cn1c(=O)c(Oc2ccc(F)cc2F)cc2cnc(NC3CCOCC3)nc21`, the z-score is -0.045 and the percent of negative control (+Dex) is 102% (inactive).
For `N#Cc1c(NC(=O)c2ccccc2F)sc2c1CCCC2`, the percent of negative control (+Dex) is 282% (active) and the z-score was determined as 14.4.
`COc1ccc(-c2oc3ncnc(N)c3c2-c2ccc(NC(=O)Nc3cc(C(F)(F)F)ccc3F)cc2)cc1`: the percent of negative control (+Dex) is 93.5% (inactive) and the z-score was -2.24.
For the molecule `CN(C)CCOc1ccc(-c2nc(-c3ccc4c(c3)CC/C4=N\O)c(-c3ccncc3)[nH]2)cc1`, the z-score was 0.795 and the percent of negative control (+Dex) is 118% (inactive).
Consider `COc1ccc(COc2ccc(Cc3cnc(N)nc3N)cc2OC)cc1`, for which the z-score is -0.44 and the percent of negative control (+Dex) was 90% (inactive).
In the same order, the values of `CS(=O)(=O)Nc1ccc(-c2ccc3c(NC(=O)C4CC4)n[nH]c3c2)cc1` are 0.82 and 94% (inactive).
`Cn1cc(C2=C(c3c4n(c5ccccc35)CCC(CN)C4)C(=O)NC2=O)c2ccccc21` (configuration not stated): the z-score was -0.37 and the percent of negative control (+Dex) was 89.5% (inactive).
As to `Cn1cc(C2=C(c3cn(CCCSC(=N)N)c4ccccc34)C(=O)NC2=O)c2ccccc21`, the z-score was 0.705 and the percent of negative control (+Dex) is 98% (inactive).
`Fc1ccc(-c2c(-c3ccncc3)nc3n2CCS3)cc1`: the z-score is -5.96 and the percent of negative control (+Dex) was 40% (active).
`Cc1cc(O)cc(C)c1/C=C/c1cncc(C(=O)N(C)C)c1`: the percent of negative control (+Dex) is 106% (inactive) and the z-score was 0.005.
In the same order, the values of `CS(=O)(=O)CCNCc1nc(-c2ccc3ncnc(Nc4ccc(F)c(Cl)c4)c3c2)cs1` are 70.5% (inactive) and -1.57.
For the molecule `Nc1ncnc2occ(-c3ccc(NC(=O)Nc4cc(C(F)(F)F)ccc4F)cc3)c12`, the percent of negative control (+Dex) is 62.5% (inactive) and 72.5% (inactive); the z-score was -4.27 and -2.6.
Regarding `Nc1nccc(-c2c(-c3ccc(F)cc3)ncn2C2CCNCC2)n1`, the z-score is 1.59 and 1.56; the percent of negative control (+Dex) was 136% (inactive) and 118% (inactive).
